Measurements published in PubChem BioAssay (NCATS).
Records with an inconclusive call do not appear. Calls of active or inactive are those of the source. Calls follow the shape of the dose curve; as a rule, active = well fitted curve in the direction sought with a large enough effect; inconclusive = small, poorly fitted or top-dose-only effect, or another doubt; inactive = no such curve, though single readings can be large; an effect the other way counts as inactive or inconclusive.

Key:
[1] = S16 Schwann cell viability assay (CellTiter-Glo assay) (AID 624031);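 also: native untransfected S16 rat Schwann cells; cellular ATP luminescence as a viability measure; nearly all actives have a fitted effect of over 70% in size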
Method in brief: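 Cells were seeded at 500-750 per well in phenol red-free DMEM with 10% FBS and left overnight. Compounds or DMSO were pinned in, incubation ran 24 h at 37 °C/5% CO2, then CellTiter-Glo reagent was added and luminescence measured.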

AA1029 = assay: qHTS profiling for inhibitors of Plasmodium falciparum proliferation (AID 504749); also: nearly all actives have a fitted effect of over 60% in size; settings: P. falciparum in erythrocytes, SYBR Green DNA, 72 h; series mostly up to 12.8 µM
Method in brief: (§1)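 SYBR Green fluorescence of parasite DNA, read after lysis and overnight dark incubation, measured growth over 72 h in erythrocyte culture at 0.3% parasitemia and 2.5% hematocrit. Data normalised to DMSO and 0.29 uM artemisinin, with plate-drift correction.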

AS120 = assay: as above; settings: P. falciparum in erythrocytes, SYBR Green DNA, 72 h; series mostly up to 12.8 µM
Method in brief: as §1

ATS189 = assay: as above; settings: P. falciparum in erythrocytes, SYBR Green DNA, 72 h; series mostly up to 12.8 µM
Method in brief: as §1

ATS95 = assay: as above; settings: P. falciparum in erythrocytes, SYBR Green DNA, 72 h; series mostly up to 12.8 µM
Method in brief: as §1

CP191 = assay: as above; settings: P. falciparum in erythrocytes, SYBR Green DNA, 72 h; series mostly up to 12.8 µM
Method in brief: as §1

CP192 = assay: as above; settings: P. falciparum in erythrocytes, SYBR Green DNA, 72 h; series mostly up to 12.8 µM
Method in brief: as §1

CP238 = assay: as above; settings: P. falciparum in erythrocytes, SYBR Green DNA, 72 h; series mostly up to 12.8 µM
Method in brief: as §1

CP247 = assay: as above; settings: P. falciparum in erythrocytes, SYBR Green DNA, 72 h; series mostly up to 12.8 µM
Method in brief: as §1

CP256 = assay: as above; settings: P. falciparum in erythrocytes, SYBR Green DNA, 72 h; series mostly up to 12.8 µM
Method in brief: as §1

CP262 = assay: as above; settings: P. falciparum in erythrocytes, SYBR Green DNA, 72 h; series mostly up to 12.8 µM
Method in brief: as §1

CP265 = assay: as above; settings: P. falciparum in erythrocytes, SYBR Green DNA, 72 h; series mostly up to 12.8 µM
Method in brief: as §1

Dd2 = assay: as above; settings: P. falciparum in erythrocytes, SYBR Green DNA, 72 h; series mostly up to 12.8 µM
Method in brief: as §1

N140 = assay: as above; settings: P. falciparum in erythrocytes, SYBR Green DNA, 72 h; series mostly up to 12.8 µM
Method in brief: as §1

P93_24 = assay: as above; settings: P. falciparum in erythrocytes, SYBR Green DNA, 72 h; series mostly up to 12.8 µM
Method in brief: as §1

PAD = assay: as above; settings: P. falciparum in erythrocytes, SYBR Green DNA, 72 h; series mostly up to 12.8 µM
Method in brief: as §1

PC15 = assay: as above; settings: P. falciparum in erythrocytes, SYBR Green DNA, 72 h; series mostly up to 12.8 µM
Method in brief: as §1

SC27B = assay: as above; settings: P. falciparum in erythrocytes, SYBR Green DNA, 72 h; series mostly up to 12.8 µM
Method in brief: as §1

TAB109 = assay: as above; settings: P. falciparum in erythrocytes, SYBR Green DNA, 72 h; series mostly up to 12.8 µM
Method in brief: as §1

TAB165 = assay: as above; settings: P. falciparum in erythrocytes, SYBR Green DNA, 72 h; series mostly up to 12.8 µM
Method in brief: as §1

Measured: Potency

C[C@H]1CC[C@]2(OC1)O[C@@H]1C[C@@H]3[C@@H]4CC[C@H]5C[C@@H](O)CC[C@]5(C)[C@@H]4CC(=O)[C@@]3(C)[C@H]1[C@@H]2C
inactive: all assays above

COCC(=O)Nc1c(I)c(C(=O)NC[C@@H](O)CO)c(I)c(C(=O)N(C)C[C@@H](O)CO)c1I
inactive: all assays above

CCCC[C@H](CC)CN1CN(C[C@@H](CC)CCCC)CC(C)(N)C1
inactive: all assays above

CC[C@H](CO)NCCN[C@@H](CC)CO
inactive: all assays above

NC(=O)c1cc[n+](CC2=C(C(=O)[O-])N3C(=O)[C@@H](NC(=O)Cc4cccs4)[C@@H]3SC2)cc1
inactive: all assays above

NC(=O)c1ccc[n+]([C@@H]2O[C@H](COP(=O)([O-])OP(=O)(O)OC[C@H]3O[C@@H](n4cnc5c(N)ncnc54)[C@@H](O)[C@@H]3O)[C@@H](O)[C@@H]2O)c1
not listed: [1]
inactive: all other assays above
